6 compounds from PubChem BioAssay (Tox21) can be followed below.

A short description of assay [1]: qHTS RealTime-Glo MT Cell Viability Assay in HEK293 cells - 16 hour (AID 1224872). Further: nearly all actives have a fitted effect of over 50% in size. Further: potency means the concentration at half of the fitted maximal effect. The procedure, abridged:
(§1)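 Nonlytic real-time viability readout: viable cells convert prosubstrate to NanoLuc substrate, giving luminescence proportional to live cell number. HEK293, 600 cells/well, compound added after 5 h, continuous culture at 37 C.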

A short description of assay [2]: qHTS RealTime-Glo MT Cell Viability Assay in HepG2 cells - 8 hour (AID 1224873). Further: nearly all actives have a fitted effect of over 55% in size. Further: potency means the concentration at half of the fitted maximal effect. In a few lines: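 Real-time viability: cells seeded at 600 per well together with NanoLuc and cell-permeant prosubstrate, compounds added after 5 h incubation. Luminescence tracked at 0, 8, 16, 24, 32 and 40 h of exposure.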
A short description of assay [3]: qHTS RealTime-Glo MT Cell Viability Assay in HEK293 cells - 40 hour (AID 1224874). Further: nearly all actives have a fitted effect of over 50% in size. Further: potency means the concentration at half of the fitted maximal effect. As to conditions: RealTime-Glo luminescence; max response: active compounds read low. The procedure, abridged:
(§2)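 Luminescence, which tracks viable cell number through reduction of the prosubstrate to a NanoLuc substrate, was read over continuous 37 C culture. Cells (600/well) were premixed with reagent and rested 5 h before 23 nL of compound in DMSO was pinned.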

The nature of assay [4]: A CellTox Green Cytotoxicity Assay to monitor cytotoxicity in HEK293 cells - 24 hour (AID 1224875). Further: nearly all actives have a fitted effect of over 45% in size. Further: potency means the concentration at half of the fitted maximal effect. In a few lines: (§3)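 Fluorescence from a DNA-binding dye excluded by viable cells was measured repeatedly in the same HEK293 wells (600 cells/well) during continuous compound exposure at 37 C. Each assay gives one read point: 0, 8, 16, 24, 32 or 40 h.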
Assay [5] can be described thus: A CellTox Green Cytotoxicity Assay to monitor cytotoxicity in HepG2 cells - 16 hour (AID 1224876). Further: nearly all actives have a fitted effect of over 45% in size. Further: potency means the concentration at half of the fitted maximal effect. The procedure, abridged: (§4)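 Real-time cytotoxicity: fluorescence of a cell-impermeant cyanine dye binding DNA of dead HepG2 cells, measured repeatedly (0–40 h) during compound exposure at 37 C. Cells seeded 600/well with reagent, dosed after 5 h.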
Assay [6] in a line: qHTS RealTime-Glo MT Cell Viability Assay in HepG2 cells - 32 hour (AID 1224877). Further: nearly all actives have a fitted effect of over 55% in size. Further: potency means the concentration at half of the fitted maximal effect. In a few lines:
(§5)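 Luminescence read-out: viable HepG2 cells reduce a prosubstrate to a NanoLuc substrate, giving a signal proportional to live cell number. Reads taken at 0, 8, 16, 24, 32 and 40 h of compound exposure at 37 C.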

Assay [7] in a line: A CellTox Green Cytotoxicity Assay to monitor cytotoxicity in HepG2 cells - 24 hour (AID 1224878). Further: nearly all actives have a fitted effect of over 45% in size. Further: potency means the concentration at half of the fitted maximal effect. The procedure, abridged: as §4
Assay [8] is described as follows: A CellTox Green Cytotoxicity Assay to monitor cytotoxicity in HepG2 cells - 40 hour (AID 1224879). Further: nearly all actives have a fitted effect of over 40% in size. Further: potency means the concentration at half of the fitted maximal effect. In a few lines: as §4
Assay [9] can be described thus: qHTS RealTime-Glo MT Cell Viability Assay in HEK293 cells - 0 hour (AID 1224880). Further: top concentration of the series differs between compounds; nearly all actives have a fitted effect of over 45% in size. In a few lines: as §2
Assay [10] is described as follows: A CellTox Green Cytotoxicity Assay to monitor cytotoxicity in HEK293 cells - 32 hour (AID 1224881). Further: nearly all actives have a fitted effect of over 40% in size. Further: potency means the concentration at half of the fitted maximal effect. In a few lines: as §3
Assay [11] in a line: A CellTox Green Cytotoxicity Assay to monitor cytotoxicity in HepG2 cells - 0 hour (AID 1224882). Further: nearly all actives have a fitted effect of over 35% in size. The procedure, abridged:
as §4

Assay [12] is described as follows: A CellTox Green Cytotoxicity Assay to monitor cytotoxicity in HepG2 cells - 32 hour (AID 1224883). Further: nearly all actives have a fitted effect of over 50% in size. Further: potency means the concentration at half of the fitted maximal effect. In a few lines: as §4
Assay [13] can be described thus: A CellTox Green Cytotoxicity Assay to monitor cytotoxicity in HEK293 cells - 8 hour (AID 1224884). Further: nearly all actives have a fitted effect of over 35% in size. Further: potency means the concentration at half of the fitted maximal effect. In a few lines: as §3
Assay [14] can be described thus: qHTS RealTime-Glo MT Cell Viability Assay in HepG2 cells - 16 hour (AID 1224885). Further: nearly all actives have a fitted effect of over 50% in size. Further: potency means the concentration at half of the fitted maximal effect. The procedure, abridged:
as §5

Assay [15] is described as follows: qHTS RealTime-Glo MT Cell Viability Assay in HEK293 cells - 24 hour (AID 1224886). Further: nearly all actives have a fitted effect of over 50% in size. Further: potency means the concentration at half of the fitted maximal effect. In a few lines:
as §1

Assay [16] in a line: qHTS RealTime-Glo MT Cell Viability Assay in HEK293 cells - 8 hour (AID 1224887). Further: nearly all actives have a fitted effect of over 50% in size. Further: potency means the concentration at half of the fitted maximal effect. The procedure, abridged: as §2
The nature of assay [17]: A CellTox Green Cytotoxicity Assay to monitor cytotoxicity in HEK293 cells - 16 hour (AID 1224888). Further: nearly all actives have a fitted effect of over 35% in size. Further: potency means the concentration at half of the fitted maximal effect. The procedure, abridged: as §3
Assay [18] is described as follows: qHTS RealTime-Glo MT Cell Viability Assay in HepG2 cells - 0 hour (AID 1224889). Further: nearly all actives have a fitted effect of over 50% in size. The procedure, abridged:
as §5

Assay [19] in a line: A CellTox Green Cytotoxicity Assay to monitor cytotoxicity in HepG2 cells - 8 hour (AID 1224890). Further: nearly all actives have a fitted effect of over 45% in size. Further: potency means the concentration at half of the fitted maximal effect. In a few lines: as §4
Assay [20] can be described thus: qHTS assay to identify small molecule antagonists of the estrogen receptor alpha (ER-alpha) signaling pathway using the BG1 cell line in the presence of 0.1 nM 17-beta-estradiol - cell viability counter screen (AID 1259241). Further: nearly all actives have a fitted effect of over 40% in size. In a few lines:
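Live-cell protease activity (CellTiter-Fluor fluorescence, 30 min) was read in the same wells after VM7Luc4E2 cells had been exposed to compounds with 0.1 nM 17beta-estradiol for 22 hr at 37C.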

Values joined by “and” are separate entries in the source; they are usually repeats but may differ in a detail not shown here. Identical values can stand only once. Values without a mark were called inactive. Records with an inconclusive call do not appear. Active and inactive are the calls of the source. The call rests on the fitted dose curve; in most records, active means well fitted curve in the direction sought with a large enough effect in the repeat runs; inconclusive means weak or mixed curves; inactive means no such curve, though single readings can be large; an effect the other way counts as inactive or inconclusive.
On the % scale 0 is the no-effect control and ±100 the full control effect.

With `C=CC/C=C/C/C=C/C/C=C/C`, the Potency result in assay [1], in assay [2], in assay [4], in assay [5], in assay [6] and in [7] was “inactive” each time. Further, the Potency result in assay [8], in [9], in [10], in assay [11], in assay [12] and in assay [13] was “inactive” in each case. Besides, the Potency entry in assay [14], in assay [15], in assay [16], in assay [17], in assay [18] and in assay [19] was “inactive” throughout. Also, in assay [20], the Potency entry was “inactive”. Moreover, in assay [3], the max response is 0%.
`CCOC(=O)COc1ccc(C)cc1`: the Potency entry in assay [1], in assay [2], in [4], in [5], in [6] and in assay [7] was “inactive” each time. The Potency entry in assay [8], in assay [9], in [10], in assay [11], in [12] and in [13] was “inactive” in each case. Further, the Potency entry in assay [14], in [15], in assay [16], in assay [17], in assay [19] and in assay [20] was “inactive” throughout. Also, the max response in [3] was 0.285%.
Turning to `CCCCCCCCCCCCOC(=O)c1cc(O)c(O)c(O)c1`, the Potency is 6.89 µM (active) and 5.49 µM (active) in assay [1]; 48.8 µM (active) and 43.6 µM (active) in assay [2]; 3.45 µM (active) and 3.47 µM (active) in [3]; 54.7 µM (active) and 49 µM (active) in assay [4]; 48.8 µM (active) and 38.9 µM (active) in assay [5]; 54.7 µM (active) and 49 µM (active) in assay [6]. Moreover, the Potency is 48.8 µM (active) and 49 µM (active) in assay [7]; 48.8 µM (active) and 54.9 µM (active) in assay [8]; 48.8 µM (active) and 49 µM (active) in [10]; 48.8 µM (active) and 54.9 µM (active) in assay [12]; 54.7 µM (active) in assay [13]; 48.8 µM (active) and 49 µM (active) in [14]. The Potency was 4.35 µM (active) and 3.89 µM (active) in assay [15]; 7.73 µM (active) and 6.17 µM (active) in [16]; 54.7 µM (active) and 43.6 µM (active) in [17]; 48.8 µM (active) and 21.9 µM (active) in [19]. For the same compound, the Potency result in assay [9], in assay [11] and in assay [18] was “inactive” each time.
As to `COC(=O)NCCC[Si](OC)(OC)OC`, the Potency entry in assay [1], in [2], in assay [4], in assay [5], in [6] and in assay [7] was “inactive” each time. Besides, the Potency result in assay [8], in assay [9], in [10], in assay [11], in assay [12] and in assay [13] was “inactive” each time. The Potency result in assay [14], in assay [15], in assay [16], in assay [17], in assay [18] and in assay [19] was “inactive” in each case. For the same compound, the Potency entry in assay [20] is “inactive”. The max response in assay [3] was 15.5%.
Consider `C=CC(=O)OCCN(CC)CC`, for which the Potency result in [1], in [2], in assay [4], in assay [5], in [6] and in [7] was “inactive” throughout. Besides, the Potency entry in [8], in assay [9], in assay [10], in assay [11], in [12] and in assay [13] was “inactive” in each case. In addition, the Potency entry in [14], in [15], in [16], in assay [17], in assay [19] and in assay [20] was “inactive” throughout. The max response in assay [3] is 3.34%.
Consider `COC(=O)CC#N`, for which the Potency result in [1], in [2], in assay [4], in assay [5], in assay [6] and in assay [7] was “inactive” throughout. The Potency entry in assay [8], in assay [9], in assay [10], in [11], in assay [12] and in [13] was “inactive” each time. The Potency result in assay [14], in assay [15], in assay [16], in assay [18], in [19] and in assay [20] was “inactive” in each case. Further, the max response in assay [3] is 9.57%.
